An excerpt weighted towards active compounds, which were near 0.75% of everything screened.
BioA inh: M. tuberculosis BioA enzyme inhibitors, primary screen, biochemical, plate reader, single point, HTS; 7,8-diaminopelargonic acid synthase BioA (Mycobacterium tuberculosis); purified M. tuberculosis BioA enzyme; inhibition, % at 9.99 µM; 0.096% of 360,000 active; in the data active = inhibition above about 40%
Sa RN4220 lethal: growth inhibition of S. aureus RN4220, primary screen, OD600 | 16 h | inhibition, % (test concentration not listed) | 0.33% of 330,000 active | AID 1259311, 2017; in the data active = inhibition above about 85%;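 note: plate controls were untreated cells for no effect and reference antibiotic for full effect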
Mtb hypoxia rep: PubChem AID 1159583; M. tuberculosis hypoxia-regulated fluorescent reporter, fluorescence; fluorescence inhibition, % (no concentration beside the values); 0.1% of 300,000 active; in the data active = fluorescence inhibition mostly above about 23%, no sharp cut-off; inactive = mostly below about 17%
ugtP null kill: growth inhibition of ugtP-null S. aureus, primary screen, RN4220 ugtP deletion, OD600; growth inhibition, % (concentration not given with the values); 0.54% of 330,000 active; 16 h; AID 1259309, 2017; in the data active = growth inhibition above about 68%;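 note: plate controls were untreated wells for no effect and antibiotic for full effect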
TcdB GH inh: TcdB glycohydrolase inhibitors, primary screen, biochemical, single point, plate reader | Toxin B (Clostridioides difficile), P18177 | TcdB glycohydrolase enzymatic assay | inhibition, % at 9.99 µM | 0.24% of 350,000 active | AID 652162, 2013; in the data active = inhibition above about 10%
Target sequence (P18177 whole entry, looked up): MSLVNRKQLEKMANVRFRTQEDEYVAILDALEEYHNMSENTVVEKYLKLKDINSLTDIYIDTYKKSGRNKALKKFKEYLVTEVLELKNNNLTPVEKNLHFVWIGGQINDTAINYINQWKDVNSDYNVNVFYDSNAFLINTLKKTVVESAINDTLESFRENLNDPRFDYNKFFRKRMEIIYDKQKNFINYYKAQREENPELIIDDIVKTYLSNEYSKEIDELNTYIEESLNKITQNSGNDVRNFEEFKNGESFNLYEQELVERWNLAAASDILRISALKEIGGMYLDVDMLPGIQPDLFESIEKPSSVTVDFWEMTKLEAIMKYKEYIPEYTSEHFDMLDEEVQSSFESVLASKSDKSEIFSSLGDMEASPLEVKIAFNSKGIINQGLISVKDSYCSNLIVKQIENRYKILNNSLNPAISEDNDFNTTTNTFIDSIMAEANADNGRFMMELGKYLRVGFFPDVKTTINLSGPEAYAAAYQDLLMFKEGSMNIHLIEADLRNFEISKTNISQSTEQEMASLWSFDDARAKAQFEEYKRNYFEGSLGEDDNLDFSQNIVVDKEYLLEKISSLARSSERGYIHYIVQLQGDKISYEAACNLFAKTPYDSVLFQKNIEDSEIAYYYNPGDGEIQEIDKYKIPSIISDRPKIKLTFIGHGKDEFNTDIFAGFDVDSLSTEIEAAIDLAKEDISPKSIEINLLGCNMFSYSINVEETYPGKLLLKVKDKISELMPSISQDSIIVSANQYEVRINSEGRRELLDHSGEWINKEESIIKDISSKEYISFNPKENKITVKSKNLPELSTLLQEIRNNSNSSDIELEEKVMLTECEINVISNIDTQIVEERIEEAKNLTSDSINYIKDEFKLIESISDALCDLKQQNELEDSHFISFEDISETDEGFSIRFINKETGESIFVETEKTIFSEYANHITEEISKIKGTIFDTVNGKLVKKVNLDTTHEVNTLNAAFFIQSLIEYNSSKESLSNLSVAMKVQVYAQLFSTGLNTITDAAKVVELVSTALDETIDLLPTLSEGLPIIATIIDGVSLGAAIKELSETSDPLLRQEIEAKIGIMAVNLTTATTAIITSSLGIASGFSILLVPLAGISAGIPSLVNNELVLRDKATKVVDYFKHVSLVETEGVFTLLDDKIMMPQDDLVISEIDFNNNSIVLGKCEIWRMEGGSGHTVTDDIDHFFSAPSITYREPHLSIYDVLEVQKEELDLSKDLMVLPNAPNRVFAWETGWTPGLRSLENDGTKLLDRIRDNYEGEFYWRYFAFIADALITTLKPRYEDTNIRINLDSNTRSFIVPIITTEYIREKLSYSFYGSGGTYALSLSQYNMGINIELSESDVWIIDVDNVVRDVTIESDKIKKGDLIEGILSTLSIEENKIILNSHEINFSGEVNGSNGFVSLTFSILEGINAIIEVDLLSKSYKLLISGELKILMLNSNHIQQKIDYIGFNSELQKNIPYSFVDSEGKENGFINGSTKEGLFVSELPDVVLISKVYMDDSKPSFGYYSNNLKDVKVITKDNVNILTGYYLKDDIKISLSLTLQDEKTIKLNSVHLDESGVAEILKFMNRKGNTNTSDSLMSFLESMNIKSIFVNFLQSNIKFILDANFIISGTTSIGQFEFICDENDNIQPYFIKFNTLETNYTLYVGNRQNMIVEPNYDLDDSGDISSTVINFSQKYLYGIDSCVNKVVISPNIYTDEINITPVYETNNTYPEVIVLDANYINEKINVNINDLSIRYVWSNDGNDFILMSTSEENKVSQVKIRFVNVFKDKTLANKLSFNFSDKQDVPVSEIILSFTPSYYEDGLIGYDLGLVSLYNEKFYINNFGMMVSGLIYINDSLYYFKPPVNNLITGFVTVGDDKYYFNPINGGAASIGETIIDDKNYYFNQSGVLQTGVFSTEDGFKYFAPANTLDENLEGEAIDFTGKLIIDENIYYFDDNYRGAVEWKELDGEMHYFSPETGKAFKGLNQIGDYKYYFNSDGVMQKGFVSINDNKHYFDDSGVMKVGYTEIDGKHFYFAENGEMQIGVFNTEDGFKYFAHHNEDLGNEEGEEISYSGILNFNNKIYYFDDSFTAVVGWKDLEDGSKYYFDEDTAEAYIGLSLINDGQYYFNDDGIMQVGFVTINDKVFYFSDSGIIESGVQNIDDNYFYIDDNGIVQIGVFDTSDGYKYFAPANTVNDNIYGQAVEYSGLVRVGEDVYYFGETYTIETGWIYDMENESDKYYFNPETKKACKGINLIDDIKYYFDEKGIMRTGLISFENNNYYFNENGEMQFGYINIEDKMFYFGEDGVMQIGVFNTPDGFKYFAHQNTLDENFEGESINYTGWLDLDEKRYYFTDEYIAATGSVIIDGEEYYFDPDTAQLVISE
Y pestis TopoI: Yersinia pestis topoisomerase I inhibitors, primary screen, biochemical, cleavage product accumulation, plate reader, single point; DNA topoisomerase I (Yersinia pestis CO92); Y. pestis Topo-I cleavage product accumulation; activity, % at 10 µM; 0.064% of 360,000 active; in the data active = activity above about 50%, passing the limit was not always enough
Active calls of the source: *; nt = not tested or not shown; ! = repeats disagree.

SMILES	BioA inh	Sa RN4220 lethal	Mtb hypoxia rep	ugtP null kill	TcdB GH inh	Y pestis TopoI
O=C(Nc1cccc(Cl)c1N1CCCC1)c1cc2ccccc2o1	-2	-12	nt	89*	nt	19
Cc1ccc(-n2nnnc2C(Cl)c2nnnn2-c2ccc(C)cc2)cc1	nt	97*	4	99*	nt	-5
CCOC(=O)C1C2COc3ccc(C)cc3C2N2C(=O)c3cc(F)c(F)cc3NC(=O)[C@@]12C (some centres undefined)	nt	4	17	1	nt	nt
CC(=O)NC1=NC(=O)C(=CN2CCOCC2)S1	nt	3	nt	-3	nt	nt
CCOc1cc(C=NNC(=O)c2ccc(CSc3nncn3C)cc2)ccc1OCC(=O)N1CCOCC1	nt	3	11	3	nt	nt
CC(C)(C)CN1C(=O)C(=O)NC[C@H]1Cc1ccc(O)cc1	-2	nt	nt	nt	-1	1
COC(=O)C(=NNc1ccccc1Cl)Sc1nnc(C(O)c2ccccc2)n1-c1ccccc1 (centres undefined)	nt	10	5	-4	nt	nt
CCOc1ccc(C=NNC(=O)CC(=O)NCc2ccccc2)cc1	nt	4	1	5	nt	nt
COC(=O)C1=C(c2ccc(OC)c(OC)c2)CC2CCC1N2C(=O)NC(C)C (centres undefined)	nt	4	4	-5	nt	nt
CCOC(=O)C(=O)NNc1ccc(Cl)cc1	nt	0	9	0	47*	-1
CC(Oc1ccc2c(-c3ccccc3)cc(=O)oc2c1)C(=O)N1CCOCC1 (centres undefined)	11	5	5	2	0	4
O=C(Nc1ccccc1)ON=C1c2ccccc2-c2ccccc21	nt	-6	5	-1	2	-2
C(=NNc1nc2ccccc2s1)c1ccc2c(c1)OCO2	nt	0	5	-26	nt	nt
O=C(NCc1ccccc1)C1=CC(c2ccc3c(c2)OCO3)CC(OCCCCO)O1 (centres undefined)	nt	5	16	5	nt	nt
CC(C)CC(=O)NC(C(=O)NC(C(=O)NC(CC(C)C)C(O)CC(=O)NC(C)C(=O)NC(CC(C)C)C(O)CC(=O)O)C(C)C)C(C)C (centres undefined)	nt	5	5	-5	nt	nt
CCCC(CN1CCCC1CN1C(N)=NCC1Cc1ccccc1)N1CC(Cc2ccccc2)N(CCc2ccc(Cl)c(Cl)c2)C1=N (centres undefined)	nt	101*	nt	101*	nt	nt
C#Cc1ccc(C2C=C(C(=O)O)OC(OCCCCO)C2)cc1 (centres undefined)	nt	9	4	4	nt	nt
COc1ccc2c(c1)N(C)/C(=C/c1cccc[n+]1C)S2	0	21	0	90*	2	-12
Nc1ccc2oc(-c3ccccc3Cl)cc(=O)c2c1O	-3	14	5	94*	-2	4
COc1ccc(CNC(=O)c2cc3c(s2)CN(Cc2ccccc2)C3)cc1	nt	0	-3	3	10*	-4
COc1ccc(-c2oc3c4c(cc(OC)c3c(=O)c2CC=C(C)C)OC(C)(C)C=C4)c(OC)c1	nt	-2	nt	7	nt	nt
Cc1onc(-c2ccccc2Cl)c1C(=O)Nc1cnn(Cc2ccccc2)c1	-1	3	15	4	13*	4
Oc1ccc(Cl)cc1C1=NNC(c2cccs2)C1 (centres undefined)	2	96*	12	99*	1	-3
C/C(C=NNC(=O)Cc1cccn1C)=C\c1ccccc1	nt	3	2	8	nt	nt
COc1ccc(CN(C)Cc2cc(=O)oc3cc(C)c(C(C)C)cc23)cc1OC	-4	2	5	16	0	23
SMILES	BioA inh	Sa RN4220 lethal	Mtb hypoxia rep	ugtP null kill	TcdB GH inh	Y pestis TopoI
CC1=NNC(=O)C1CCC(=O)NN=Cc1ccc(Cl)c(Cl)c1 (centres undefined)	nt	1	-17	4	nt	nt
O=C1NC(=S)S/C1=C\c1ccc(SCc2ccccc2)o1	1	93*	10	90*	nt	9
CC(=O)NC(Cc1ccccc1)C(=O)Oc1ccc2ccccc2c1 (centres undefined)	-1	4	12	6	10*	13
O=C(OCn1nnc2ccccc2c1=O)c1cc2ccccc2o1	-1	22	2	20	13*	3
CC[n+]1c(C)sc2c(C)cc(C)cc21	-2	2	nt	8	3	19
Cc1c(C)c2cccnc2c2ncccc12	-1	93*	nt	74	nt	25
CNC(CC(C)C)C(=O)NC1C(=O)NC(CC(N)=O)C(=O)NC2C(=O)NC3C(=O)NC(C(=O)NC(C(=O)O)c4cc(O)cc(O)c4-c4cc3ccc4O)C(O)c3ccc(c(Cl)c3)Oc3cc2cc(c3OC2OC(CO)C(O)C(O)C2OC2C[C@](C)(N)C(O)C(C)O2)Oc2ccc(cc2Cl)C1O (some centres undefined)	-1	101*	nt	100*	1	-3
CC1(C)O[C@@H]2[C@H](O1)[C@@H](COS(=O)(=O)O)O[C@H]2n1c(=S)[nH]c2c(=O)[nH]c(N)nc21	-7	nt	nt	nt	12*	0
CC(C)(C)NC(=S)NN=Cc1cc(Br)c(O)c(Br)c1	nt	25	3	4	nt	nt
O=[N+]([O-])c1ccc(/C=C/c2ccc3ccccc3n2)cc1	-1	13	8	-4	10*	0
O=C1CN(C(=O)CSc2nc3cc(Cl)ccc3c(=O)n2Cc2ccccc2)c2ccccc2N1	nt	-19	-7	-56	1	71*
CC(C)(C)CN1C(=O)C(=O)NCC1Cc1ccc(O)cc1 (centres undefined)	nt	97*!	7	98*!	nt	nt
O=[N+]([O-])c1c(Nc2ccccc2O)cc(Cl)c2nonc12	3	98*	13	87	1	-33
COc1ccc(CCNC(=O)c2cc(Cl)nc3ccccc23)cc1	0	-2	6	1	1	10
O=C(NCCCNCCCNC(=O)c1ccc(C=NO)nc1)c1ccc(C=NO)nc1	nt	3	3	-1	nt	nt
Cc1cc(NN=Cc2ccc(O)cc2)c2cccc(C)c2n1	nt	3	18	-9	nt	nt
Cc1ccc(S(=O)(=O)N2CCC(C(=O)OCC(=O)NCCc3ccccc3)CC2)cc1C	nt	4	1	0	16*	11
CCn1c(SCc2ccccc2Cl)nc2ccccc21	2	0	nt	91*	nt	32
CCCOc1ccc(C=NNC(=O)c2ccc(Cn3cc([N+](=O)[O-])cn3)o2)cc1	nt	0	nt	-6	nt	nt
CC[C@]12C(=O)N(C)CC(C3C(=O)N(Cc4ccccc4)C(=O)C31)N2C(=O)c1ccc(Br)cc1 (some centres undefined)	nt	2	5	4	nt	nt
CCOC(=O)N1CCC(c2cc(=O)n3[nH]c(-c4ccccc4)cc3n2)CC1	-1	0	9	1	24*	2
CNC(=S)N/N=C/c1c(C(=O)OC)cnn1-c1ccc(F)cc1F	0	nt	nt	nt	12*	-2
COc1ccc(S(=O)(=O)N(C)CC2Oc3ccc(NC(=O)Nc4ccc5c(c4)OCO5)cc3CC(=O)N(C(C)CO)CC2C)cc1 (centres undefined)	nt	2	8	-3	nt	nt
Cc1onc(-c2ccccc2)c1C(=O)N/N=C/c1cn(C)c2ccccc12	0	nt	nt	nt	13*	12
CC[C@@]12C(=O)N(c3ccc(OC)cc3)C(=O)N1C(c1ccc(Cl)cc1)C1C(=O)N(C3CCCCC3)C(=O)C12 (some centres undefined)	nt	3	-4	1	nt	nt
Cc1ccc(Cn2ncn3c(cc4ccccc43)c2=O)cc1	13	2	4	93*	nt	33
CCC(C=NNc1ccc(S(=O)(=O)N2CCCC2)cc1[N+](=O)[O-])CC	nt	8	6	9	nt	nt
COc1ccc(C=NNC(=O)c2ccn[nH]2)cc1COc1ccc(F)cc1	nt	-1	nt	-2	nt	nt

Compound activity: PubChem, several laboratories
